Hit rate of the full screen: of about 16,000 compounds, about 4,000 (25%) were called active. Not shown: some 26% with an inconclusive outcome. These entries were drawn from the full list. A number with no mark means an inactive call. The call rests on the fitted dose curve; in most records, active means well fitted curve in the direction sought with a large enough effect; inconclusive means small, poorly fitted or top-dose-only effect, or effect the other way; inactive means no such curve, though single readings can be large or run the other way.
Target: Cytochrome P450 2C9 (Homo sapiens) (UniProt P11712)
Test: Cytochrome panel assay with activity outcomes
Conditions: recombinant CYP, pro-luciferin dealkylation, luminescence, p450-cyp2c9; series mostly up to 57.1 µM
On the % scale 0 is the no-effect control and ±100 the full control effect.

Sequence of Cytochrome P450 2C9 (Homo sapiens) (P11712 whole entry, looked up): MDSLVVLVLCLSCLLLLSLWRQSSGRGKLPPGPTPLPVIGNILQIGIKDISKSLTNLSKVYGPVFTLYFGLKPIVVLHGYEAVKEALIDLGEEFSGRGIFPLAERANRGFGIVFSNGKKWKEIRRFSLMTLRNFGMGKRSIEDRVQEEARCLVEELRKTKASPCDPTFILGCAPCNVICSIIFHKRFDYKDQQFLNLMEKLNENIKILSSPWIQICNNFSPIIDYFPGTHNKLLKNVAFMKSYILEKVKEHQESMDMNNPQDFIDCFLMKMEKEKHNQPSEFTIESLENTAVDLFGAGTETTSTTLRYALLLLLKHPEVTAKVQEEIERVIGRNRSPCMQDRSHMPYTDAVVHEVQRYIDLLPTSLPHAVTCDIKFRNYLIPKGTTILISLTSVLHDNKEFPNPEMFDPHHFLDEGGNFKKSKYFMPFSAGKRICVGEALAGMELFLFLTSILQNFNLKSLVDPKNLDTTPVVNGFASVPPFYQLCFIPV

SMILES	AC50	activity, negative = inhibition
C=C1C(=O)O[C@@H]2[C@H]3O[C@]3(C)CCC=C(C)CC[C@@H]12	inactive	–
Cc1cc2ncn(/N=C/c3ccc([N+](=O)[O-])o3)c2cc1C	inactive	–
Clc1ccc(-c2noc(CN3CCCCC3)n2)cc1	–	-0.0394% [at 11.4 µM]
Cc1nnc(SCC(=O)NCC2CCCCC2)n(N)c1=O	inactive	–
CC1(C)O[C@@H]2C[C@H]3[C@H]4C[C@H](F)C5=CC(=O)C=C[C@@]5(C)[C@@H]4[C@H](O)C[C@]3(C)[C@]2(C(=O)CO)O1	–	-11.4% [at 25.6 µM]
CCOc1cccc(NC(=O)CSc2nc(C)c3c(c2C#N)CCCC3)c1	inactive	–
Cn1ncc(C#N)c1/N=C/N1CCCCCC1	inactive	–
Cc1cccc(C)c1NC(=O)C(c1ccc(Cl)cc1Cl)N1CCCCC1 (stereo not drawn)	14.1 µM (active)	–
O=c1c(-c2cccs2)nc2cnc(Nc3ccccc3)nc2n1C[C@H]1CCCO1	inactive	–
c1ccc(NN(Cc2cnccn2)c2ccccc2)cc1	3.16 µM (active)	–
Cc1cccn2c(=O)c3cc(C(=O)N4COCC4(C)C)n(C)c3nc12	inactive	–
CN(Cc1ccco1)C(=O)C1CCC(=O)N1Cc1ccc(F)cc1 (stereo not drawn)	inactive	–
O=C(c1cnccn1)N1CCC2(CC1)CN(c1ccccc1)C2	inactive	–
COc1cc(OC)c(C(=O)CCCCN2CCC3(CC2)NC(=O)NC3=O)cc1NS(=O)(=O)c1ccc(C(F)(F)F)cc1	inactive	–
COC(=O)c1ccc(Oc2cc(C)nc(-n3nc(C)cc3C)n2)cc1	25.1 µM (active)	–
COc1ccc(N2C(=O)c3ccccc3NC2c2ccc(OC)c(CSc3ccccn3)c2)cc1 (stereo not drawn)	1.12 µM (active)	–
N=C(N)N1CCc2ccccc2C1	inactive	–
N#Cc1ccc(CN2CC3(CCN(C(=O)c4cc(C(F)(F)F)cc(C(F)(F)F)c4)CC3)C2)cc1	inactive	–
Cc1ccc(NCC(=O)N/N=C\c2ccc([N+](=O)[O-])o2)cc1	inactive	–
Cc1cc(C)nc(SCC(=O)N/N=C\c2sccc2C)n1	inactive	–
Cc1cnc(CNc2ncncc2-c2ccccc2C#N)cn1	–	-5.28% [at 2.29 µM]
Cc1ccc(C(=O)Nc2cc3c(oc2=O)CCCC3=O)cc1	inactive	–

SMILES	AC50	activity, negative = inhibition
CC(=O)O[C@@H](C)C[N+](C)(C)C	inactive	–
Cc1ccc(-c2ccc(/C=N/NC(=S)Nc3ccccc3)o2)cc1[N+](=O)[O-]	3.98 µM (active)	–
O=C(Cc1csc(Nc2nc(=S)[nH]c3ccccc23)n1)NCc1cccc(Cl)c1	0.0631 µM (active)	–
CCC(=O)Nc1ccccc1C(=O)OCC(=O)c1cccc2ccccc12	2.24 µM (active)	–
NC(=NC1C2CC3CC(C2)CC1C3)Nc1ccc(I)cc1 (stereo not drawn)	inactive	–
Nc1nc(SCC(=O)Nc2ccccc2Sc2ccc(Cl)cc2)n[nH]1	1 µM (active)	–
Cc1c(-c2ccccc2)oc2c(C(=O)OCCN3CCCCC3)cccc2c1=O	inactive	–
S=C(Nc1ccccc1)Nc1ccccc1C#Cc1ccccc1	3.98 µM (active)	–
CN(C)Cc1ccccc1-c1cncnc1NC1CC1	–	8.78% [at 2.29 µM]
Cc1ccc(/C=N/n2c(COc3ccccc3)n[nH]c2=S)s1	4.47 µM (active)	–
C[C@H](N)C(=O)O	inactive	–
Fc1cccc(CSc2ncnc3c2ncn3[C@H]2CCCS2)c1	–	9.41% [at 11.4 µM]
CN(Cc1ccco1)c1cc(-c2ccccc2C(F)(F)F)ncn1	–	9.45% [at 2.29 µM]
CCOc1[nH]n(-c2ccccc2)c(=O)c1C=Nc1ccc(Cl)cc1	inactive	–
CCOC(=O)CNS(=O)(=O)c1cc(-c2nn(C)c(=O)c3ccccc23)ccc1C	0.316 µM (active)	–
O=[N+]([O-])c1ccccc1N=Nc1c(O)[nH]c2ccc(S(=O)(=O)O)cc12	–	-11% [at 11.4 µM]
O=C(N/N=C/c1ccco1)c1ccc(Br)o1	inactive	–
O=C(Nc1nnc(SCc2ccc(Cl)cc2Cl)s1)C1COc2ccccc2O1 (stereo not drawn)	7.08 µM (active)	–
CCOC(=O)c1c(C(C)(C)C)oc2ccc(O)cc12	20 µM (active)	–
COc1ccc(S(=O)(=O)n2ccc(-c3cnc(-c4ccccc4)s3)n2)cc1	1.78 µM (active)	–
Cc1cc(C(=O)N[C@H](c2ccccc2)[C@@]2(C)C[C@@H]2[C@@H](C)C(=O)Nc2ccc3ccccc3c2)n(C)n1	7.94 µM (active)	–
Cc1ccccc1-c1cc(NCc2cccnc2)ncn1	–	-13% [at 2.29 µM]

SMILES	AC50	activity, negative = inhibition
COc1ccc(/C=N/n2c(C)nnc2C)c(OC)c1	inactive	–
Cn1cccc1C(=O)N1CCC2(CC1)CN(Cc1ccc(C#N)cc1)C2	inactive	–
CN1CCC(=C2c3ccccc3CC(=O)c3sccc32)CC1	inactive	–
O=C(c1ccc(COc2ccc(F)cc2)o1)n1cccn1	17.8 µM (active)	–
Cc1ccc(S(=O)(=O)Oc2cc(N)c3c(n2)CCC3)cc1	–	20.5% [at 11.4 µM]
Cc1cnc(CNc2cc(-c3ccoc3)ncn2)cn1	–	10.6% [at 2.29 µM]
Cc1ccc(C)c(-c2cc(C(=O)NCc3cccs3)c3ccccc3n2)c1	1.26 µM (active)	–
CC(C)(C)n1nnnc1C(c1cccnc1)N(Cc1ccccc1)Cc1ccco1 (stereo not drawn)	3.98 µM (active)	–
CC(C)(C)C(=O)OCOC(=O)[C@@H]1N2C(=O)[C@@H](NC(=O)[C@H](N)c3ccccc3)[C@H]2SC1(C)C	–	-31.6% [at 25.6 µM]
CC1=C(C(=O)O)N2C(=O)C(NC(=O)c3ccn(C)n3)C2SC1 (stereo not drawn)	inactive	–
CCc1nc(SCC(=O)NCCc2ccccc2)c2oc3ccccc3c2n1	1.12 µM (active)	–
COn1c(SCc2cccc(Cl)c2)nc2ccccc2c1=O	1.78 µM (active)	–
CC(C)(C)C(=O)N1CCC(O)(CS(=O)(=O)Cc2ccc(Cl)cc2)CC1	inactive	–
CSc1c(-c2ccccc2)nc2ccc(Cl)cc2c1C(=O)O	0.794 µM (active)	–
Cc1cccc(CNc2cc(-c3cccc(C#N)c3)ncn2)c1	–	3.34% [at 2.29 µM]
NC(=O)N[C@H]1NC(=O)NC1=O	inactive	–
CSc1c(-c2ccccc2)nc2ccccc2c1C(=O)O	inactive	–
COCCNc1nc(-c2cccc(NS(C)(=O)=O)c2)nc2ccccc12	–	2.19% [at 2.29 µM]
CN(C)[C@H]1C(=O)C(C(=O)NCN2CCCC2)=C(O)[C@]2(O)C(=O)C3=C(O)c4c(O)cccc4[C@](C)(O)[C@H]3C[C@H]12	–	-10.5% [at 11.4 µM]
O=C(c1cc(C(F)(F)F)cc(C(F)(F)F)c1)N1CCC[C@@]2(CCN(c3ccccn3)C2)C1	inactive	–
CC(C)(C)NC(=O)CSC(=Nc1ccc(F)cc1)NC#N	12.6 µM (active)	–
O=c1[nH]c(=O)n([C@@H]2C[C@H](O)[C@H](CO)O2)cc1I	inactive	–

SMILES	AC50	activity, negative = inhibition
Cc1cc(C2CCCCC2)n(O)c(=O)c1	inactive	–
CS(=O)(=O)Nc1cccc(-c2cncnc2NCc2cccnc2)c1	–	-3.43% [at 2.29 µM]
Cc1cc(NC(=O)CSc2nc3ccsc3c(=O)n2Cc2ccccn2)n[nH]1	28.2 µM (active)	–
C[C@@H](CCc1ccccc1)NC[C@H](O)c1ccc(O)c(C(N)=O)c1	inactive	–
N#Cc1ccccc1-c1ccc2ncnc(NC3CC3)c2c1	–	-9.89% [at 2.29 µM]
O=C(Nc1ccc2ncccc2c1)Nc1ccc2ncccc2c1	–	4.23% [at 11.4 µM]
Cc1ccccc1Oc1ncnc2oc(-c3ccccc3)cc12	3.98 µM (active)	–
O=C1C2C3C=CC(C3)C2C(=O)N1/N=C/c1cn(Cc2ccccc2)c2ccccc12 (stereo not drawn)	inactive	–
COc1cc(C2NC(=O)NC(O)(C(F)(F)F)C2C(=O)c2ccc(Cl)cc2)ccc1O (stereo not drawn)	inactive	–
COc1ccc(-n2c(=O)[nH]cc(C(=O)Nc3ccc4c(c3)OCCO4)c2=O)cc1	7.08 µM (active)	–
Cc1cc(C(C)(C)C)c(O)c(C)c1CC1=NCCN1	inactive	–
CC1=NN(c2ccc(S(=O)(=O)O)cc2)C(=O)/C1=C\c1ccc(Cl)cc1	–	-2.05% [at 11.4 µM]
O=C1C[C@@H](O)[C@@H](O)[C@H]2[C@@H]3C(=O)N(Cc4ccccc4)C(=O)[C@@H]3CC[C@H]12	–	-2.13% [at 11.4 µM]
CC(C)COc1ccc(C(=O)Nc2scc(-c3ccc(Cl)cc3Cl)c2C(N)=O)cc1	1.78 µM (active)	–
Cc1nc(-c2cccnc2)sc1C(N)=O	inactive	–
CC(CC(=O)O)(CC(=O)O)C(=O)O	–	-9.5% [at 11.4 µM]
COc1ccc(-c2nnn(CC(=O)NCCc3c[nH]c4ccccc34)n2)cc1OC	4.47 µM (active)	–
O=C1c2ccccc2C(=O)N1CC(=O)N1c2ccccc2CCc2ccccc21	3.55 µM (active)	–
Fc1ccc(Cn2c(SCc3ccc(F)c(F)c3)nnc2C(F)(F)F)cc1	15.8 µM (active)	–
COc1ccc(C(=O)Nc2nc3c(s2)Cc2cc(OC)ccc2-3)cc1	5.62 µM (active)	–
COc1ccc(C(=O)N2CCC[C@@]3(CCN(Cc4ccc(C#N)cc4)C3)C2)cc1	inactive	–
CCCCOc1ccc(C(=O)N/C(=C\c2ccc(OC)cc2)C(=O)OCc2ccco2)cc1	2.82 µM (active)	–

From PubChem BioAssay AID1851 (National Center for Advancing Translational Sciences (NCATS), 2009)
